Data taken from the supplement of paper PMC12669032.

tested on: Bacteroides caccae; test: growth AUC relative to DMSO control (median of replicates) (fraction); higher = more growth (less inhibition), active = hit call of the paper; conditions: 20 µM; 24 h;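 active = AUC reduced over 20% with Padj below 0.05 in at least 2 of 3 replicates; inactive = otherwise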
Method in brief: (§1)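 In round-bottom 96-well plates sealed with pierced gas-permeable seals, gut bacterial monocultures in mGAM were grown anaerobically at 37 °C from OD600 0.05 with 20 µM compound (1% DMSO). OD600 readings were taken hourly for 24 h, and the minimum OD was set to 0. Area under the growth curve was then normalised to the plate median of solvent-only wells, or to row and column medians on the industrial chemical plate. The value given is the median of three biological replicates grown on separate days.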

Row | SMILES | growth AUC
1 | CCS(=O)(=O)c1nc2ccccn2c1S(=O)(=O)NC(=O)Nc1nc(OC)cc(OC)n1 | 1.02 (inactive)
2 | C[Si](Cn1cncn1)(c1ccc(F)cc1)c1ccc(F)cc1 | 0.891 (inactive)
3 | CCSC(=O)N1CCCCCC1 | 1.05 (inactive)
4 | O=[N+]([O-])c1ccc(Oc2ccc(C(F)(F)F)cc2[N+](=O)[O-])cc1 | 0.929 (inactive)
5 | CC#Cc1cc(C)nc(Nc2ccccc2)n1 | 1.01 (inactive)
6 | COP(=O)(OC)OC1=C(Cl)C2C=CCC12 (stereo not drawn) | 0.928 (inactive)
7 | CCC(C)[C@H]1O[C@]2(C=C[C@@H]1C)C[C@@H]1C[C@@H](C/C=C(\C)[C@@H](O[C@H]3C[C@H](OC)[C@@H](O[C@H]4C[C@H](OC)[C@@H](O)[C@H](C)O4)[C@H](C)O3)[C@@H](C)/C=C/C=C3\CO[C@@H]4[C@H](O)C(C)=C[C@@H](C(=O)O1)[C@]34O)O2.CO[C@H]1C[C@H](O[C@H]2[C@H](C)O[C@@H](O[C@@H]3/C(C)=C/C[C@@H]4C[C@@H](C[C@]5(C=C[C@H](C)[C@@H](C(C)C)O5)O4)OC(=O)[C@@H]4C=C(C)[C@@H](O)[C@H]5OC/C(=C\C=C\[C@@H]3C)[C@]54O)C[C@@H]2OC)O[C@@H](C)[C@@H]1O (stereo partly drawn) | 0.965 (inactive)
8 | C[C@@H](Oc1ccc(Oc2nc3ccc(Cl)cc3o2)cc1)C(=O)O | 1 (inactive)
9 | N#Cc1cc(I)c(O)c(I)c1 | 0.802 (inactive)
10 | CCc1cnc(C2=NC(C)(C(C)C)C(=O)N2)c(C(=O)O)c1 (stereo not drawn) | 1.01 (inactive)
11 | CON(C)C(=O)Nc1ccc(Cl)cc1 | 1.02 (inactive)
12 | COCC(=O)N(c1c(C)cccc1C)C(C)C(=O)OC (stereo not drawn) | 1.03 (inactive)
13 | O=C1C[C@@H]2OCC=C3CN4CC[C@]56c7ccccc7N1[C@H]5[C@H]2[C@H]3C[C@H]46 | 0.968 (inactive)
14 | CC(C)=CC1C(C(=O)OCN2C(=O)C3=C(CCCC3)C2=O)C1(C)C (stereo not drawn) | 0.916 (inactive)
15 | CCOP(=O)(SC(C)CC)SC(C)CC (stereo not drawn) | 1.01 (inactive)
16 | Oc1ccc(Cl)c(Cl)c1Cl | 0.922 (inactive)
17 | CSc1nnc(C(C)(C)C)c(=O)n1N | 1.07 (inactive)
18 | Oc1c(Cl)ccc(Cl)c1Cl | 0.927 (inactive)
19 | CCC1COC(Cn2cncn2)(c2ccc(Cl)cc2Cl)O1 (stereo not drawn) | 0.992 (inactive)
20 | O=[N+]([O-])/N=C1\NCCN1Cc1ccc(Cl)nc1 | 1.01 (inactive)

Row | SMILES | growth AUC
21 | CCCCCCCCCCCCCN1CC(C)OC(C)C1 (stereo not drawn) | 0.969 (inactive)
22 | O=[N+]([O-])c1ccc(Oc2ccc(Cl)cc2Cl)cc1 | 0.959 (inactive)
23 | COc1cc(OC)nc(NC(=O)NS(=O)(=O)c2cc(NC=O)ccc2C(=O)N(C)C)n1 | 1.01 (inactive)
24 | C[N+](C)(C)CCCl.[Cl-] | 1.01 (inactive)
25 | O=c1ccc(=O)[nH][nH]1 | 0.973 (inactive)
26 | CCC(C)(c1ccc(O)cc1)c1ccc(O)cc1 | 0.989 (inactive)
27 | Cc1cc(C(F)(C(F)(F)F)C(F)(F)F)ccc1NC(=O)c1cccc(I)c1C(=O)NC(C)(C)CS(C)(=O)=O | 1.2 (inactive)
28 | CN(C)C(=O)Nc1ccc(Cl)cc1 | 1.02 (inactive)
29 | O=C(O)C1(O)c2ccccc2-c2ccc(Cl)cc21 (stereo not drawn) | 0.979 (inactive)
30 | N#CCNC(=O)c1cnccc1C(F)(F)F | 1.01 (inactive)
31 | CCOP(=S)(OCC)Oc1nc(Cl)n(C(C)C)n1 | 0.932 (inactive)
32 | CCCCN(CC)C(=O)SCCC | 1.01 (inactive)
33 | c1coc(-c2nc3ccccc3[nH]2)c1 | 0.937 (inactive)
34 | CC(C)Nc1nc(Cl)nc(NC(C)C)n1 | 0.825 (inactive)
35 | CN=C=S | 1.01 (inactive)
36 | Clc1ccc(Cl)c(Cl)c1 | 0.88 (inactive)
37 | O=C1C2(Cl)C3(Cl)C4(Cl)C(Cl)(Cl)C5(Cl)C3(Cl)C1(Cl)C5(Cl)C24Cl (stereo not drawn) | 0.0318 (active)
38 | Nc1ccncc1 | 0.997 (inactive)
39 | O=C(O)c1cc(Cl)ccc1Cl | 0.998 (inactive)

tested on: Bacteroides clarus; test: as above; conditions: 20 µM; 24 h
Method in brief: as §1

Row | SMILES | growth AUC
40 | CCS(=O)(=O)c1nc2ccccn2c1S(=O)(=O)NC(=O)Nc1nc(OC)cc(OC)n1 | 1.02 (inactive)
41 | C[Si](Cn1cncn1)(c1ccc(F)cc1)c1ccc(F)cc1 | 0.907 (inactive)
42 | CCSC(=O)N1CCCCCC1 | 0.974 (inactive)
43 | O=[N+]([O-])c1ccc(Oc2ccc(C(F)(F)F)cc2[N+](=O)[O-])cc1 | 0.878 (inactive)
44 | CC#Cc1cc(C)nc(Nc2ccccc2)n1 | 0.991 (inactive)
45 | COP(=O)(OC)OC1=C(Cl)C2C=CCC12 (stereo not drawn) | 0.995 (inactive)
46 | CCC(C)[C@H]1O[C@]2(C=C[C@@H]1C)C[C@@H]1C[C@@H](C/C=C(\C)[C@@H](O[C@H]3C[C@H](OC)[C@@H](O[C@H]4C[C@H](OC)[C@@H](O)[C@H](C)O4)[C@H](C)O3)[C@@H](C)/C=C/C=C3\CO[C@@H]4[C@H](O)C(C)=C[C@@H](C(=O)O1)[C@]34O)O2.CO[C@H]1C[C@H](O[C@H]2[C@H](C)O[C@@H](O[C@@H]3/C(C)=C/C[C@@H]4C[C@@H](C[C@]5(C=C[C@H](C)[C@@H](C(C)C)O5)O4)OC(=O)[C@@H]4C=C(C)[C@@H](O)[C@H]5OC/C(=C\C=C\[C@@H]3C)[C@]54O)C[C@@H]2OC)O[C@@H](C)[C@@H]1O (stereo partly drawn) | 1.07 (inactive)
47 | C[C@@H](Oc1ccc(Oc2nc3ccc(Cl)cc3o2)cc1)C(=O)O | 1.01 (inactive)
48 | N#Cc1cc(I)c(O)c(I)c1 | 0.76 (active)
49 | CCc1cnc(C2=NC(C)(C(C)C)C(=O)N2)c(C(=O)O)c1 (stereo not drawn) | 0.971 (inactive)
50 | CON(C)C(=O)Nc1ccc(Cl)cc1 | 0.983 (inactive)
51 | COCC(=O)N(c1c(C)cccc1C)C(C)C(=O)OC (stereo not drawn) | 1.02 (inactive)
52 | O=C1C[C@@H]2OCC=C3CN4CC[C@]56c7ccccc7N1[C@H]5[C@H]2[C@H]3C[C@H]46 | 0.998 (inactive)
53 | CC(C)=CC1C(C(=O)OCN2C(=O)C3=C(CCCC3)C2=O)C1(C)C (stereo not drawn) | 0.924 (inactive)
54 | CCOP(=O)(SC(C)CC)SC(C)CC (stereo not drawn) | 0.962 (inactive)
55 | Oc1ccc(Cl)c(Cl)c1Cl | 0.975 (inactive)
56 | CSc1nnc(C(C)(C)C)c(=O)n1N | 1.01 (inactive)
57 | Oc1c(Cl)ccc(Cl)c1Cl | 0.968 (inactive)
58 | CCC1COC(Cn2cncn2)(c2ccc(Cl)cc2Cl)O1 (stereo not drawn) | 0.935 (inactive)
59 | O=[N+]([O-])/N=C1\NCCN1Cc1ccc(Cl)nc1 | 1.02 (inactive)

Row | SMILES | growth AUC
60 | CCCCCCCCCCCCCN1CC(C)OC(C)C1 (stereo not drawn) | 1 (inactive)
61 | O=[N+]([O-])c1ccc(Oc2ccc(Cl)cc2Cl)cc1 | 0.971 (inactive)
62 | COc1cc(OC)nc(NC(=O)NS(=O)(=O)c2cc(NC=O)ccc2C(=O)N(C)C)n1 | 0.979 (inactive)
63 | C[N+](C)(C)CCCl.[Cl-] | 1.03 (inactive)
64 | O=c1ccc(=O)[nH][nH]1 | 1.01 (inactive)
65 | CCC(C)(c1ccc(O)cc1)c1ccc(O)cc1 | 0.925 (inactive)
66 | Cc1cc(C(F)(C(F)(F)F)C(F)(F)F)ccc1NC(=O)c1cccc(I)c1C(=O)NC(C)(C)CS(C)(=O)=O | 1.2 (inactive)
67 | CN(C)C(=O)Nc1ccc(Cl)cc1 | 0.971 (inactive)
68 | O=C(O)C1(O)c2ccccc2-c2ccc(Cl)cc21 (stereo not drawn) | 0.935 (inactive)
69 | N#CCNC(=O)c1cnccc1C(F)(F)F | 0.959 (inactive)
70 | CCOP(=S)(OCC)Oc1nc(Cl)n(C(C)C)n1 | 1.02 (inactive)
71 | CCCCN(CC)C(=O)SCCC | 1.01 (inactive)
72 | c1coc(-c2nc3ccccc3[nH]2)c1 | 1 (inactive)
73 | CC(C)Nc1nc(Cl)nc(NC(C)C)n1 | 0.989 (inactive)
74 | CN=C=S | 0.977 (inactive)
75 | Clc1ccc(Cl)c(Cl)c1 | 1.04 (inactive)
76 | O=C1C2(Cl)C3(Cl)C4(Cl)C(Cl)(Cl)C5(Cl)C3(Cl)C1(Cl)C5(Cl)C24Cl (stereo not drawn) | 0.02 (active)
77 | Nc1ccncc1 | 0.997 (inactive)
78 | O=C(O)c1cc(Cl)ccc1Cl | 0.989 (inactive)
